We go through 16 compounds from the supplement of paper PMC8253809.

The test system of this test is SUDIPGIV (diffuse intrinsic pontine glioma line)
The test is described as follows: growth inhibition (% activity, log2 RLU normalised to DMSO / staurosporine); higher = more growth inhibition. Conditions: 33 µM. In outline: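 For each approved drug, the growth-inhibition value is the replicate median of per-plate normalised CellTiter-Glo data. Luminescence was log2-transformed and expressed as % activity between solvent and positive control wells. Drugs were applied in triplicate at a single final concentration of about 33 μM for 7 days at 37 °C, 5% CO2 to pHGG cell lines and H9-derived neural stem cells.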
For `C[C@]12C=CC(=O)C=C1CC[C@H]1[C@@H]3C[C@@H](O)[C@](O)(C(=O)CO)[C@@]3(C)C[C@H](O)[C@@]12F`, the growth inhibition is -3.68%.

For the compound `NCCC(O)(P(=O)(O)O)P(=O)(O)O`, the growth inhibition stood at 1.34%.

With `CCC[C@@H]1C[C@@H](C(=O)N[C@@H]([C@H]2O[C@H](SC)[C@H](OP(=O)(O)O)[C@@H](O)[C@H]2O)[C@H](C)Cl)N(C)C1`, the growth inhibition is -1.74%.

Regarding `CC(C)[C@H](N)C(=O)OCC(CO)OCn1cnc2c(=O)[nH]c(N)nc21` (stereo partly specified), the growth inhibition was 0.2%.

For the compound `Nc1ccc(S(=O)(=O)Nc2ccccn2)cc1`, the growth inhibition was -1.02%.

On to `CCCCCCCCCCCCCCCCO`, for which the growth inhibition was 2.42%.

With `CC(CN(C)C)CN1c2ccccc2CCc2ccccc21` (stereo unspecified), the growth inhibition came to 1.48%.

For the compound `NCCCC[C@H](N[C@@H](CCc1ccccc1)C(=O)O)C(=O)N1CCC[C@H]1C(=O)O`, the growth inhibition is -0.401%.

On to `CC(N)C12CC3CC(CC(C3)C1)C2` (stereo unspecified), for which the growth inhibition turned out to be 0.585%.

Turning to `CCCCCN(C)CCC(O)(P(=O)(O)O)P(=O)(O)O`, the growth inhibition was -4.22%.

For the compound `CSc1ccc2c(c1)N(CCC1CCCCN1C)c1ccccc1S2` (stereo unspecified), the growth inhibition amounted to 0.193%.

On to `CN/C(=N\CCSCc1nc[nH]c1C)NC#N`, for which the growth inhibition is -0.184%.

Regarding `CN[C@@H]1[C@H](O[C@H]2[C@H](O[C@H]3[C@H](O)[C@@H](O)[C@H](N=C(N)N)[C@@H](O)[C@@H]3N=C(N)N)O[C@@H](C)[C@]2(O)C=O)O[C@@H](CO)[C@H](O)[C@H]1O`, the growth inhibition is -0.137%.

On to `COc1cc2c(cc1O)CC[C@@H]1[C@@H]2CC[C@]2(C)[C@@H](O)CC[C@@H]12`, for which the growth inhibition stood at 20.7%.

`CC(C)C[C@H](NC(=O)[C@H](O)[C@H](N)Cc1ccccc1)C(=O)O`: the growth inhibition is -2.58%.

For the compound `CC=CC1=C(C(=O)O)N2C(=O)[C@@H](NC(=O)[C@H](N)c3ccc(O)cc3)[C@H]2SC1`, the growth inhibition was -0.89%.
